Compound activity from PubChem BioAssay.
Hits are enriched below; roughly 1.6% of the tested compounds scored in any of these assays.
KCNQ2 enhance – enhances the rat KCNQ2 potassium channel. AID 2239. B-score at 10 µM. CHO-K1 KCNQ2, FluxOR thallium flux fluorescence; stronger effect = higher value. O88943. 310,000 tested, 0.54% active;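 active means fluorescence ratio B-score at least 3 SD of library B-scores, with initial fluorescence B-score within 3 of them, cut at about 5.3 in these data; same plate scores as AID 2156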;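 further: B-score of peak minus minimum over baseline fluorescence ratio after K+ and Tl+ stimulus; positive B-score means potentiation of KCNQ2 with more thallium influx and brighter signal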
Target sequence (O88943 whole entry, looked up): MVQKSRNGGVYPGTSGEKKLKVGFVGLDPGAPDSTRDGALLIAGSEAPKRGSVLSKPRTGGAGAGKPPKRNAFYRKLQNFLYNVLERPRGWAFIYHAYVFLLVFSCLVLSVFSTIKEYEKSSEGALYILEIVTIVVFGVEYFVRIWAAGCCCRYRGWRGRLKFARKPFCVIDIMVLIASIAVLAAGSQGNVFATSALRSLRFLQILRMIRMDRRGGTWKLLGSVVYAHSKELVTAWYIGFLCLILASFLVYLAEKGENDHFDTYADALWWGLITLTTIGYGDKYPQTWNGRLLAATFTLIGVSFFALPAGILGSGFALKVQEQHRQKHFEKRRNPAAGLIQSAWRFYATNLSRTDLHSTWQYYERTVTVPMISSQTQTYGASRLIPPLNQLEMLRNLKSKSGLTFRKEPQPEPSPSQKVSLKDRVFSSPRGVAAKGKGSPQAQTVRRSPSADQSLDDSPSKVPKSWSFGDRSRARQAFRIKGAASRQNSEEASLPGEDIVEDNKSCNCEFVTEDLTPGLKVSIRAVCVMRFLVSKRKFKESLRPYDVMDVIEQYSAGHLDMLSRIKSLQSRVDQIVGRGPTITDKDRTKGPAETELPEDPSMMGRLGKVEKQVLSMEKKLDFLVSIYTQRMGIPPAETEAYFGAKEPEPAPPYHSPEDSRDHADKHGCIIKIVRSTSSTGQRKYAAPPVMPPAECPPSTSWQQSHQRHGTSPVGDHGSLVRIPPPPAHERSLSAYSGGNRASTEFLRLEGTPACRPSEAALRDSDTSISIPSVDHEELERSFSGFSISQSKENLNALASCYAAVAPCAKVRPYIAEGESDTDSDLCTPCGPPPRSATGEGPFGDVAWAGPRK
KCNQ2 inh – blocks the rat KCNQ2 potassium channel; O88943; CHO-K1 KCNQ2, FluxOR thallium flux, 20 min; stronger effect = lower value; B-score at 10 µM; 310,000 tested, 1.1% active;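 active means fluorescence ratio B-score at most minus 3 library SDs, with starting brightness B-score within 2 library SDs, cut at about -5.5 in these data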
Kir21 confirm – confirmation of mouse Kir2.1 potassium channel inhibitors; shares compounds with KCNQ2 enhance; Kir2.1-expressing cells, FluxOR thallium flux fluorescence; stronger effect = lower value; Tl flux remaining, % of negative control (stronger effect = lower value), % at 10 µM; 2,300 tested, 41% active; AID 2032;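 active means Primary-screen hit whose thallium flux fell at least 3 control SD below untreated wells in both duplicates, with normal baseline fluorescence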
HEK293 Tl flux – counter-screen for Kir2.1 inhibitors: effect in parental HEK293 cells; shares compounds with KCNQ2 enhance; FluxOR thallium flux fluorescence; 0% = unstimulated blank wells; FluxOR signal as % of negative control (100 = no effect), % at 10 µM; 2,300 tested, 19% active; AID 2105;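 active means dye signal at least 3 control SD above or below untreated wells in both duplicates, raw fluorescence within 3, either direction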;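 further: percent is based on the flux ratio of peak minus minimum fluorescence over baseline F0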
CHO-K1 Tl ctr – counter-screen for KCNQ2 potentiators: effect in parental CHO-K1 cells; AID 2282; shares compounds with KCNQ2 enhance; FluxOR thallium flux fluorescence; zero = vehicle mean+3SD, 100% = vehicle-minus-blank window; 1,200 tested, 43% active; activity increase over 3SD of controls, % at 10 µM;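 active means signal rise of at least 3 SD above the untreated control mean, in both duplicate wells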;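 further: counter screen of KCNQ2 potentiator hits so any rise reflects channel-independent effects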
KCNQ1 pot spec – selectivity of KCNQ2 potentiators: effect on human KCNQ1 | activation over 3SD threshold, % at 10 µM | CHO KCNQ1 stable, FluxOR thallium flux fluorescence; beyond 3SD, as % of vehicle-control signal | shares compounds with KCNQ2 enhance | 1,200 tested, 28% active;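 active means fluorescence ratio rise of at least 3 SD of vehicle wells above their mean, in both replicate wells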
KCNQ2 pot confirm – confirmation of rat KCNQ2 potassium channel potentiators. shares compounds with KCNQ2 enhance. CHO-KCNQ2 cells, FluxOR thallium flux fluorescence. potentiation, less the hit threshold, % at 10 µM. 1,200 tested, 68% active. AID 2287;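 active means fluorescence ratio rising 3 SD or more over the vehicle control mean in both replicates, plus primary screen hit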;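 further: peak minus minimum thallium fluorescence divided by baseline after K/Tl stimulus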
Kir2-1 sel – selectivity of KCNQ2 potentiators: effect on mouse Kir2.1; shares compounds with KCNQ2 enhance; HEK293 Kir2.1, FluxOR thallium flux fluorescence; activity over 3SD threshold, % at 10 µM; 1,200 tested, 2% active; AID 2345;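 active means fluorescence ratio rise of at least 3 SD above the vehicle-control mean, seen in both replicates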
KCNQ2 W236L pot – potentiates the retigabine-insensitive rat KCNQ2 W236L mutant channel | shares compounds with KCNQ2 enhance | CHO KCNQ2-W236L, automated patch clamp current | current increase over 3SD of negative controls (%), stronger effect = higher value, % at 25 µM | 940 tested, 10% active;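 active means current increase at least 3 SD of the untreated controls above them in both duplicate recordings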
Large screens that a line does not name were inactive (follow-up assays come after a bar, where shown).

O=S(=O)(c1cc(Cl)c(Cl)cc1Cl)N1CCN2CCCC2C1 (stereo not given)	none
CN(Cc1ccccc1)C(=O)COc1cccnc1[N+](=O)[O-]	none
CC1=NN(C(=O)c2ccc(Cl)cc2)C(O)(c2ccccc2)C1 (stereo not given)	KCNQ2 enhance 20.3 | Kir21 confirm inactive | HEK293 Tl flux inactive | CHO-K1 Tl ctr inactive | KCNQ1 pot spec inactive | KCNQ2 pot confirm inactive | Kir2-1 sel inactive | KCNQ2 W236L pot inactive
Cc1cc(C(=O)CSc2nncn2C)c(C)n1-c1ccccc1	none
O=C(Cc1ccsc1)NNC(=O)c1ccccc1Cl	none (no result: KCNQ2 enhance)
O=c1c2cc(Br)ccc2nc(-c2ccc(Cl)cc2)n1O	KCNQ2 enhance 17.1 | Kir21 confirm inactive | HEK293 Tl flux 566.5% | CHO-K1 Tl ctr inactive | KCNQ1 pot spec 40.6 | KCNQ2 pot confirm 92.9 | Kir2-1 sel 14.9 | KCNQ2 W236L pot inactive
CC1=C(C(=O)O)N2C(=O)C(NC(=O)c3ccccc3Cl)C2SC1 (stereo not given)	KCNQ2 enhance 12.6 | Kir21 confirm inactive | HEK293 Tl flux inactive | CHO-K1 Tl ctr 4.5 | KCNQ1 pot spec inactive | KCNQ2 pot confirm inactive | Kir2-1 sel inactive
CCOc1cccc(CNCCO)c1OCc1ccc(Cl)cc1Cl	none
CN(C)c1ccc(/C=C/c2ccc3ccccc3[n+]2C)cc1	none (no result: KCNQ2 enhance) | Kir21 confirm inactive | HEK293 Tl flux inactive
CCOc1ccc(CCNC(=O)C(O)c2ccccc2)cc1 (stereo not given)	none
Cc1snnc1C(=O)NC(=S)Nc1ccccc1	KCNQ2 enhance 5.95 | Kir21 confirm inactive | HEK293 Tl flux 239.0% | CHO-K1 Tl ctr inactive | KCNQ1 pot spec inactive | KCNQ2 pot confirm 34.5 | Kir2-1 sel inactive | KCNQ2 W236L pot inactive
COc1ccc(CNCC(O)(c2ccccc2)c2ccc(Cl)cc2)cc1 (stereo not given)	KCNQ2 inh -5.6 | Kir21 confirm 62% | HEK293 Tl flux inactive
COc1ccc(CCNCC(O)c2ccccc2)cc1 (stereo not given)	none
COc1ccc(CNCCC(c2ccc(F)cc2)c2ccc(OC)cc2)cc1 (stereo not given)	none (no result: KCNQ2 enhance)
O=C(O)CC(c1ccc(F)cc1F)N1Cc2ccccc2C1=O (stereo not given)	none (no result: KCNQ2 enhance)
CCNC(=S)/N=C(/Nc1ccccc1)Nc1nc(C)cc(C)n1	none | Kir21 confirm inactive | HEK293 Tl flux inactive
CCCC1/C(=N/O)CC(c2ccccc2)NC1c1ccccc1 (stereo not given)	none (no result: KCNQ2 enhance)
Cc1cc(Cl)ccc1NC(=O)CSc1nnc(-c2ccncc2)n1Cc1ccco1	none
O=C(N/N=C1/C(=O)c2cccc3cccc1c23)c1ccc(Cl)cc1	KCNQ2 enhance 10 | Kir21 confirm inactive | HEK293 Tl flux 213% | CHO-K1 Tl ctr 46 | KCNQ1 pot spec 37 | KCNQ2 pot confirm 14 | Kir2-1 sel inactive | KCNQ2 W236L pot inactive
Cc1occc1C(=O)Nc1ccc2c(c1)CCC2	KCNQ2 enhance 7.2 | Kir21 confirm inactive | HEK293 Tl flux inactive | CHO-K1 Tl ctr inactive | KCNQ1 pot spec inactive | KCNQ2 pot confirm 32 | Kir2-1 sel inactive | KCNQ2 W236L pot inactive
N#CC1CC(c2ccccc2)=NN1c1ccccc1[N+](=O)[O-] (stereo not given)	none (no result: KCNQ2 enhance)
O=S1(=O)CCC(N=Cc2cc(Br)ccc2O)C1 (stereo not given)	KCNQ2 enhance 6.4 | Kir21 confirm inactive | HEK293 Tl flux inactive | CHO-K1 Tl ctr 21 | KCNQ1 pot spec inactive | KCNQ2 pot confirm 22 | Kir2-1 sel inactive | KCNQ2 W236L pot inactive
O=C(Nc1ccc2c(c1)OCO2)C(c1ccccc1)N1CCCCC1 (stereo not given)	none (no result: KCNQ2 enhance)
CCCn1c(=O)c2c(C(=O)OCC)cc(-c3ccco3)nc2n(CCC)c1=O	none (no result: KCNQ2 enhance)
CC(NC(=O)C1CCN(C(=O)[C@@H]2Cc3ccccc3CN2)CC1)c1ccccc1 (stereo not given in full)	none (no result: KCNQ2 enhance)
CN(C)Cc1c(O)ccc2oc(Cc3ccccc3)cc12	none | Kir21 confirm 42% | HEK293 Tl flux inactive
CC1CCC2C(=O)N(c3cccc(C(=O)Nc4ccccc4Cl)c3)C(=O)C2C1 (stereo not given)	none (no result: KCNQ2 enhance)
O=c1c2ccccc2nc2ccc(NCc3ccco3)nn12	none
COc1ccccc1CNCc1cccc(Oc2ccccc2)c1	none | Kir21 confirm inactive | HEK293 Tl flux inactive
CCCOc1cccc(-c2cc(C(=O)N/N=C/c3ccccn3)c3ccccc3n2)c1	KCNQ2 enhance 5.5 | Kir21 confirm inactive | HEK293 Tl flux inactive | CHO-K1 Tl ctr inactive | KCNQ1 pot spec inactive | KCNQ2 pot confirm inactive | Kir2-1 sel inactive
O=S(=O)(NN1CCOCC1)c1cc(Cl)cc(Cl)c1O	none
CCOC(=O)c1cccc(NC(=O)CSc2nnc(COc3ccccc3)n2CC)c1	none (no result: KCNQ2 enhance)
Cc1ccc(S(=O)(=O)Nc2ccccc2CNC2CCCCC2)cc1	none
CCC(=O)N(CCC(Cc1ccccc1)c1ccco1)Cc1ccco1 (stereo not given)	none (no result: KCNQ2 enhance) | Kir21 confirm 54% | HEK293 Tl flux inactive
CCOc1cc(CNCCO)cc(Br)c1OCc1ccc(Cl)cc1Cl	KCNQ2 inh -13 | Kir21 confirm 21% | HEK293 Tl flux inactive
COc1cc(NS(=O)(=O)c2ccc3c(c2)oc(=O)n3C)cc(OC)c1OC	none (no result: KCNQ2 enhance)
CC1=NN(C(N)=S)C(=O)C1N=Nc1cccc(Cl)c1C (stereo not given)	KCNQ2 enhance 40 | Kir21 confirm inactive | HEK293 Tl flux inactive | CHO-K1 Tl ctr inactive | KCNQ1 pot spec inactive | KCNQ2 pot confirm 110 | Kir2-1 sel inactive | KCNQ2 W236L pot inactive
